Screens: PubChem, The Scripps Research Institute Molecular Screening Center
PAFAH2 inh: PAFAH2 (human) inhibition | Q99487 | recombinant PAFAH2, FP-rhodamine activity probe, fluorescence polarization | inhibition, % at 3.39 µM | 340,000 compounds, 0.99% hits;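 active = inhibition above the mean over all tested compounds plus 3 SD, cut at about 30% in these data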;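 note: inhibitors block probe labeling of enzyme so polarization drops; 0% = enzyme with DMSO and 100% = wells lacking PAFAH2 protein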
pPAFAH FP inh: inhibitors of human plasma PAF acetylhydrolase (pPAFAH); Q13093; recombinant pPAFAH, FP-rhodamine probe fluorescence polarization; inhibition, % at 3.39 µM; 330,000 compounds, 1.5% hits; AID 463082;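 active = inhibition above the mean inhibition across the screen plus 3 SD, cut at about 25% in these data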;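 note: inhibitors block binding of the rhodamine activity-based probe so polarization drops; 0% = enzyme with DMSO and 100% = wells lacking pPAFAH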
Target sequence (Q13093 whole entry, looked up): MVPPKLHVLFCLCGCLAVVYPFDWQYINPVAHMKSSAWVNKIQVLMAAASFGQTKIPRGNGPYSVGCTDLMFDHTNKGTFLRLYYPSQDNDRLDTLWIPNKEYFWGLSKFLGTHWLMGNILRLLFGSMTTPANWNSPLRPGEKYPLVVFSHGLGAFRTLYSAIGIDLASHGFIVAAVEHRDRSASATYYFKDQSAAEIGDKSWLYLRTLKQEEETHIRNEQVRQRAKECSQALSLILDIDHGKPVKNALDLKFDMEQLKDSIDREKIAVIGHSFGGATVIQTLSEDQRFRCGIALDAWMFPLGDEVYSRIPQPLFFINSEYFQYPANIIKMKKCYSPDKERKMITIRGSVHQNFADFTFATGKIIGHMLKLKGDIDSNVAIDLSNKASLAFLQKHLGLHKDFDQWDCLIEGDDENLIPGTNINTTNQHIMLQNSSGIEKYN
PP1 inh: blocks human PP1-alpha phosphatase, a PP5 counter-screen | P62136 | purified PP1alpha, OMFP fluorescence | inhibition, % at 6.7 µM | 320,000 compounds, 0.9% hits | AID 2235;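 active = inhibition above the mean inhibition of all tested compounds plus 3 SD, computed separately for each screening campaign, cut at about 15% in these data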
PAFAH1B3 inh: PAFAH1B3 (human) inhibition. Q15102. recombinant PAFAH1B3, FP-rhodamine probe, fluorescence polarization. inhibition, % at 3.39 µM. 340,000 compounds, 0.28% hits;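 active = inhibition above the screen-wide average of all tested compounds plus 3 SD, cut at about 25% in these data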;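 note: 0% = enzyme with DMSO only and 100% = wells lacking PAFAH1B3 protein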
PAFAH1B2 FP inh: blocks human PAF acetylhydrolase 1b catalytic subunit 2. P68402. recombinant PAFAH1B2, FP-rhodamine activity probe, fluorescence polarization. inhibition, % at 3.39 µM. 340,000 compounds, 1.2% hits. AID 492953;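 active = inhibition above the mean of all tested compounds plus 3 SD, cut at about 24% in these data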;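 note: 0% = enzyme with DMSO and 100% = wells lacking PAFAH1B2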
PP5 primary: inhibitors of human protein phosphatase 5 (PP5) | P53041 | purified PP5c, OMFP substrate fluorescence | inhibition, % at 6.7 µM | 320,000 compounds, 0.18% hits | AID 1987;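 active = inhibition above the campaign's mean inhibition across all tested compounds plus 3 SD, cut at about 9.5% in these data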;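 note: 0% = DMSO only and 100% = 100 µM cantharidin control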
* = called active by the depositor; . = no result shown. Most compounds without a hit are left out; they make up all but 3.4% or so of the library.

SMILES	PAFAH2 inh	pPAFAH FP inh	PP1 inh	PAFAH1B3 inh	PAFAH1B2 FP inh	PP5 primary
CN(C(=O)c1ccc(NC(=O)Cc2cccc(NC(=O)C3CCCN(C(=O)CCc4ccccc4)C3)c2)cc1)C1CCCC1 (stereo not drawn)	-9	5	4	-3	6	3
CCn1c(CNC(=O)COc2ccc(C(C)C)cc2)nnc1SCC(=O)Nc1ccccc1C(C)C	2	30*	2	6	3	3
Cc1cccc(C)c1OCc1n[nH]c(=S)n1N	-1	3	-3	2	6	1
Cc1ccc(NC(=O)Cc2ccccc2F)cc1S(=O)(=O)N1CCCCCC1	5	2	4	0	-5	5
CC(=O)Nc1ccccc1NC(=O)C/C(C)=N/NC(=O)C(=O)Nc1cccc(Cl)c1C	11	7	0	4	-3	-2
CCCCc1c(C)nn(-c2nnc3c4ccccc4n(C)c3n2)c1C	12	12	17*	19	2	0
O=C(NN1C(=O)NC2(CCCCC2)C1=O)c1ccc(-c2ccc(Cl)cc2)o1	1	5	6	-12	-1	2
COc1ccc(-c2c3c(=O)n(C)c(=O)n(C)c3cn2C2CCCCC2)cc1	9	25*	1	10	5	1
CC(NCCS(=O)(=O)c1ccc(Cl)cc1)c1cccc(Cl)c1 (stereo not drawn)	7	6	2	13	24*	0
O=C(Nc1nc2ccc(S(=O)(=O)N3CCCCC3)cc2s1)c1ccncc1	-2	0	-1	6	30*	1
CC(=O)c1ccc(NC(=O)COC(=O)Cc2ccsc2)cc1	17	10	.	8	3	.
COc1ccc(Cn2nnnc2C(c2cccs2)N2CCN(c3ccccc3)CC2)cc1 (stereo not drawn)	-1	9	4	7	-5	5
C/C(=N\NC(=O)c1nn(C)c(C)c1Br)c1ccc(NC(=O)c2ccc(C)s2)cc1	3	-4	-3	2	-1	-2
NNC(=O)c1cccc(S(=O)(=O)Nc2cccc(C(F)(F)F)c2)c1	-22	-3	2	-25	-6	-1
O=C(CN1C(=O)C(=O)N(Cc2ccco2)C1=O)Nc1ccccc1	5	3	.	12	2	.
COC(=O)COc1ccc2c(c1)O/C(=C\c1cccc([N+](=O)[O-])c1)C2=O	-5	4	-2	7	4	0
O=C1CC(NCC2CCCO2)C(=O)N1c1ccc(Cl)cc1 (stereo not drawn)	8	-5	-1	1	0	-5
CC1CCN(C(=O)COC(=O)Cc2ccc(Br)cc2)CC1	1	29*	-2	6	11	1
O=C(COC(=O)C1CCC1)Nc1ccc(OC(F)F)cc1	16	-1	-5	-3	4	2
O=C(COc1ncnc2scc(-c3ccccc3)c12)NCCN1C(=O)CSC1=O	.	0	0	.	.	-1
O=C1CCNc2cc3ccccc3cc21	4	31*	8	9	3	5
O=C1C(Nc2cccc(O)c2)=C(N2CCCCC2)C(=O)c2ccccc21	60*	17	-2	66*	25*	8
COc1cccc(C(=O)NCCS(=O)(=O)N2CCCC2)c1	7	-2	-4	11	7	-2
O=C1SC(SCc2ccccc2Cl)=N/C1=C\c1ccc(C(=O)O)cc1	62*	4	5	6	28*	-2
CC(=O)c1c(COC(=O)c2ccccc2Cl)nc2ccccc2[n+]1[O-]	-7	6	2	-12	2	-1
SMILES	PAFAH2 inh	pPAFAH FP inh	PP1 inh	PAFAH1B3 inh	PAFAH1B2 FP inh	PP5 primary
CCc1cc(=O)oc2c(C)c(OC(C)C(=O)N3CCC[C@@H]3C(=O)O)ccc12 (stereo partly drawn)	1	4	-5	12	2	2
COc1cc(/C=C/C(=O)OCC(=O)N2CCC(Cc3ccccc3)CC2)ccc1O	14	12	3	6	-2	5
Nc1nc(SCC(=O)N2CCN(c3ccc(F)cc3)CC2)n[nH]1	-1	-1	0	4	5	1
Cc1ccc(C)c(SCC(=O)OCC(=O)Nc2ccc(S(=O)(=O)N3CCOCC3)cc2)c1	2	26*	-1	8	6	4
COC1=C(N)C(=O)c2nc(C)ccc2C1=O	18	.	.	63*	27*	.
C#CCN1C(=O)S/C(=C\c2ccc(-c3ccc(C(=O)O)cc3C)o2)C1=O	6	31*	3	3	5	1
O=C(COC(=O)c1ccc(S(=O)(=O)N2CCCC2)cc1)Nc1ccccc1	4	5	-1	3	1	-2
Cc1ccc(S(=O)(=O)N2CCCCC2CCNC(=O)C(=O)NCc2ccccc2C)cc1 (stereo not drawn)	3	2	-3	-4	9	4
C/C(=N\NC(=O)COc1ccc(C(C)(C)C)cc1)c1ccc(-n2ccnc2)cc1	-3	2	15*	2	6	4
CCC(C)N(C(=O)COC(=O)c1nc2nc(C)cc(C)n2n1)C1CCS(=O)(=O)C1 (stereo not drawn)	-3	0	-2	7	1	1
Brc1ccc(-c2noc(CCc3ccccc3)n2)o1	-6	0	1	10	28*	1
CS(=O)(=O)c1ccc(C(=O)Nc2cc(-c3ccccc3)nn2-c2ccccc2)cc1	3	2	-1	4	2	2
Nc1ccc(O)cc1C(=O)OCC(=O)C12CC3CC(CC(C3)C1)C2	86*	29*	4	-6	16	3
O=C(O)CCc1ccc(-c2ccc(F)cc2)n1Cc1ccco1	7	12	-4	-1	29*	2
Cc1ccc(S(=O)(=O)N2Cc3ccccc3CC2C(=O)Nc2ccc3c(c2)OCO3)cc1 (stereo not drawn)	0	28*	6	-3	-1	1
C[C@H](CO)N1C[C@H](C)[C@@H](CN(C)S(=O)(=O)c2ccc(F)cc2)Oc2ccc(NS(=O)(=O)c3ccc(F)cc3)cc2C1=O	12	20	.	5	9	.
COc1ccc2c(c1)CC/C(=C\Nc1ccc3c(c1)OCO3)C2=O	8	25*	1	5	4	5
Cc1ccnc(NC(=O)CCNC(=O)c2ccccc2Cl)c1	-3	1	-1	2	6	-1
CC1(C)Cc2ccccc2C2=C(C(=O)N3CCCCCC3)C(=O)C(=O)N21	1	1	-2	0	61*	-1
O=C1CCNc2ccc(-c3ccccc3)cc21	0	2	-5	3	6	3
N#Cc1c(NC(=O)CSc2ncccn2)oc(-c2ccccc2)c1-c1ccccc1	1	32*	6	6	12	2
COc1ccc(NC(=O)Cc2cccc(F)c2)cc1S(=O)(=O)Nc1ccccc1Cl	2	30*	-1	5	6	3
COc1ccc(-c2cc(-c3ccccc3)c(C#N)c(SCC(=O)O)n2)cc1	-5	1	-2	7	7	0
O=C(CC1SCCNC1=O)Nc1ccccc1Cl (stereo not drawn)	-2	-2	-2	2	3	1
